Reference: PubChem BioAssay (NCI)
The panel holds about 79,000 compounds, 15% with a hit somewhere; the sample as a whole holds those more often. Calls of active or inactive are those of the source. Cut-off read from the data, not from the text of the source: active = growth inhibition above about 70%; inactive = the rest.

Columns and labels:
[1] = NCI Yeast Anticancer Drug Screen. Data for the rad52 strain (AID 147);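 note: 0% = growth of vehicle-treated control cultures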; conditions: S. cerevisiae rad52 mutant growth inhibition, active compounds read high
Outline: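 Screen used a yeast mutant impaired in DNA repair. After compound exposure, growth was measured. Values reflect inhibition compared with vehicle-treated cells.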

[2] = NCI Yeast Anticancer Drug Screen. Data for the wt1 strain (AID 149);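 note: 0% = growth of vehicle-treated wt1 cultures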; conditions: S. cerevisiae wt1 strain (SPY 50644) growth inhibition, active compounds read high
Outline: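 Compounds are added to wt1 yeast cultures. Growth is then measured. Inhibition is expressed relative to vehicle-treated controls.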

[3] = NCI Yeast Anticancer Drug Screen. Data for the rad50EPP+ strain (AID 151);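 note: 0% = growth of vehicle-treated control cultures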; conditions: S. cerevisiae rad50 mutant strain, active compounds read high
Outline: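 Exposing the rad50EPP+ strain to each compound, growth was compared with vehicle-only cultures to give inhibition.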

[4] = NCI Yeast Anticancer Drug Screen. Data for the rad50 strain (AID 155);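 note: 0% = growth of vehicle-only cultures of the same strain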; conditions: S. cerevisiae rad50 strain growth inhibition, active compounds read high
Outline: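 Inhibition values express reduced yeast growth in compound-treated cultures relative to vehicle-treated controls.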

[5] = NCI Yeast Anticancer Drug Screen. Data for the mec2-1 strain (AID 157); conditions: S. cerevisiae mec2-1 strain, active compounds read high
Outline: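 Readout is yeast growth inhibition, normalised to vehicle-treated controls, in the mec2-1 strain exposed to compound.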

[6] = NCI Yeast Anticancer Drug Screen. Data for the rad14 strain (AID 159);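 note: 0% = growth of vehicle-treated control cultures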; conditions: S. cerevisiae rad14 strain growth inhibition, active compounds read high
Outline: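 A mutant yeast strain defective in DNA damage repair is treated with compound; inhibition of its growth is scored against untreated, vehicle-exposed cultures.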

[7] = NCI Yeast Anticancer Drug Screen. Data for the sgs1 mgt1 strain (AID 161);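 note: 0% = growth of cultures given vehicle only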; conditions: S. cerevisiae sgs1 mgt1 strain, active compounds read high
Outline: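 Yeast cells carrying a defined DNA-repair defect were exposed to test compounds. Growth inhibition was measured relative to vehicle-treated controls.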

[8] = NCI Yeast Anticancer Drug Screen. Data for the CLN2oe strain (AID 163);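 note: 0% = growth of vehicle-only control cultures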; conditions: S. cerevisiae CLN2oe strain, active compounds read high
Outline: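 Values reflect how much compound exposure reduced yeast growth, referenced to vehicle-exposed cells. Assay organism is a strain with a defined genetic change affecting cell-cycle control.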

[9] = NCI Yeast Anticancer Drug Screen. Data for the cln2 rad14 strain (AID 165);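 note: 0% = growth equal to vehicle treated cultures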; conditions: S. cerevisiae cln2 rad14 strain, active compounds read high
Outline: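 Relative to vehicle controls, growth inhibition of compound-treated cln2 rad14 yeast was recorded.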

[10] = NCI Yeast Anticancer Drug Screen. Data for the bub3 strain (AID 167); conditions: S. cerevisiae bub3 mutant strain, active compounds read high
Outline: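 Steps: expose the mutant yeast strain to compound; grow alongside vehicle-treated cultures; measure growth; express inhibition against the vehicle cultures.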

[11] = NCI Yeast Anticancer Drug Screen. Data for the wt2 strain (AID 169);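 note: 0% = growth of vehicle-treated yeast cultures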; conditions: S. cerevisiae wt2 strain growth inhibition, active compounds read high
Outline: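 Values express reduction in yeast growth under compound treatment, referenced to vehicle-treated cells.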

[12] = NCI Yeast Anticancer Drug Screen. Data for the mlh1 strain (AID 171);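 note: 0% = growth of vehicle-treated control cultures of the same strain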; conditions: S. cerevisiae mlh1 strain growth inhibition, active compounds read high
Outline: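 Steps: expose the defined-mutant yeast strain to compound; expose a parallel culture to vehicle; measure growth; express compound effect as inhibition relative to the vehicle culture.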

[13] = NCI Yeast Anticancer Drug Screen. Data for the sgs1 strain (AID 173);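 note: 0% = growth of vehicle-only control cultures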; conditions: S. cerevisiae sgs1 mutant, active compounds read high
Outline: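 Treat defined-mutant yeast with compound; measure growth; calculate inhibition relative to vehicle-treated cells.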

[14] = NCI Yeast Anticancer Drug Screen. Data for the mlh1 rad18 strain (AID 175); conditions: S. cerevisiae mlh1 rad18 strain growth inhibition, active compounds read high
Outline: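 Test agents were incubated with a yeast strain of defined genotype (DNA damage repair defect). Inhibition of growth was derived by comparison with vehicle-exposed cultures.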

[15] = NCI Yeast Anticancer Drug Screen. Data for the rad18 strain (AID 177); conditions: S. cerevisiae rad18 mutant growth inhibition, active compounds read high
Outline: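 A genetically defined yeast mutant impaired in DNA damage repair was treated with test compounds, then its growth was measured against cultures receiving vehicle alone.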

[16] = at 5.0 µM (retest, dose inferred, filed as 0.5)
[17] = at 50.0 µM (retest, dose inferred, filed as 5.0)

Measured: growth inhibition

COC(=O)c1ccc2c(c1)Cc1ccccc1-2
inactive: [1]; at 1.2 µM -1% | [1]; at 3.7 µM 5% | [1]; at 11.0 µM 11% | [1]; at 33.0 µM 19% | [1]; at 100.0 µM 28% | [2]; at 1.2 µM -3% | [2]; at 3.7 µM -5% | [2]; at 11.0 µM -3% | [2]; at 33.0 µM -2% | [2]; at 100.0 µM -2% | [3]; at 1.2 µM 2% | [3]; at 3.7 µM 10% | [3]; at 11.0 µM 25% | [3]; at 33.0 µM 39% | [3]; at 100.0 µM 43% | [4]; at 1.2 µM 2% | [4]; at 3.7 µM 10% | [4]; [16] 0% | [4]; at 11.0 µM 13% | [4]; at 33.0 µM 12% | [4]; [17] -11% | [4]; at 100.0 µM 32% | [5]; at 1.2 µM -4% | [5]; at 3.7 µM 1% | [5]; [16] -12% | [5]; at 11.0 µM -12% | [5]; at 33.0 µM -3% | [5]; [17] -4% | [5]; at 50.0 µM 39% | [5]; at 100.0 µM 1% | [6]; at 1.2 µM -3% | [6]; at 3.7 µM -6% | [6]; at 11.0 µM -4% | [6]; at 33.0 µM -3% | [6]; at 100.0 µM -6% | [7]; [16] -5% | [7]; [17] -4% | [7]; at 50.0 µM 46.9% | [8]; at 1.2 µM -1% | [8]; at 3.7 µM 0% | [8]; at 11.0 µM -4% | [8]; at 33.0 µM -3% | [8]; at 100.0 µM -11% | [9]; [16] 35% | [9]; [17] 0% | [9]; at 50.0 µM 29.4% | [10]; at 1.2 µM -7% | [10]; at 3.7 µM -7% | [10]; [16] 0% | [10]; at 11.0 µM 3% | [10]; at 33.0 µM 3% | [10]; [17] -1% | [10]; at 50.0 µM 41.2% | [10]; at 100.0 µM 19% | [11]; at 1.2 µM -3% | [11]; at 3.7 µM -2% | [11]; at 11.0 µM -4% | [11]; at 33.0 µM 3% | [11]; at 100.0 µM 28% | [12]; at 1.2 µM -3% | [12]; at 3.7 µM 9% | [12]; at 11.0 µM 2% | [12]; at 33.0 µM -11% | [12]; at 100.0 µM 8% | [13]; at 1.2 µM -3% | [13]; at 3.7 µM -4% | [13]; at 11.0 µM -1% | [13]; at 33.0 µM 3% | [13]; at 100.0 µM 17% | [14]; [16] -2% | [14]; [17] 6% | [14]; at 50.0 µM 45.6% | [15]; at 1.2 µM -1% | [15]; at 3.7 µM 1% | [15]; at 11.0 µM 6% | [15]; at 33.0 µM 4% | [15]; at 100.0 µM 9%
active: [4]; at 50.0 µM 72.5%

C/C=C/[P+](c1ccccc1)(c1ccccc1)c1ccccc1
inactive: [1]; at 1.2 µM 49% | [1]; at 3.7 µM 62% | [2]; at 1.2 µM 31% | [2]; at 3.7 µM 42% | [2]; at 11.0 µM 54% | [2]; at 33.0 µM 61% | [3]; at 1.2 µM 13% | [3]; at 3.7 µM 2% | [3]; at 11.0 µM -4% | [3]; at 33.0 µM 0% | [3]; at 100.0 µM 16% | [4]; at 1.2 µM 50% | [4]; at 3.7 µM 67% | [4]; [16] 48% | [5]; at 1.2 µM 21% | [5]; at 3.7 µM 44% | [5]; [16] 33% | [5]; at 11.0 µM 54% | [5]; at 33.0 µM 64% | [5]; [17] 63% | [6]; at 1.2 µM 30% | [6]; at 3.7 µM 27% | [6]; at 11.0 µM 28% | [6]; at 33.0 µM 63% | [7]; [16] 20% | [8]; at 1.2 µM 16% | [8]; at 3.7 µM 13% | [8]; at 11.0 µM 29% | [8]; at 33.0 µM 30% | [9]; [16] 9% | [9]; [17] 16% | [9]; at 50.0 µM 52.6% | [10]; at 1.2 µM 15% | [10]; at 3.7 µM 29% | [10]; [16] 25% | [10]; at 11.0 µM 49% | [10]; at 33.0 µM 67% | [11]; at 1.2 µM -1% | [11]; at 3.7 µM 12% | [11]; at 11.0 µM 18% | [11]; at 33.0 µM 47% | [12]; at 1.2 µM 30% | [12]; at 3.7 µM 43% | [12]; at 11.0 µM 63% | [12]; at 33.0 µM 68% | [13]; at 1.2 µM 19% | [13]; at 3.7 µM 31% | [13]; at 11.0 µM 55% | [13]; at 33.0 µM 61% | [14]; [16] 33% | [14]; [17] 63% | [15]; at 1.2 µM 58% | [15]; at 3.7 µM 67% | [15]; at 11.0 µM 68%
active: [1]; at 11.0 µM 70% | [1]; at 33.0 µM 83% | [1]; at 100.0 µM 92% | [2]; at 100.0 µM 86% | [4]; at 11.0 µM 72% | [4]; at 33.0 µM 86% | [4]; [17] 78% | [4]; at 50.0 µM 81.2% | [4]; at 100.0 µM 95% | [5]; at 50.0 µM 83.3% | [5]; at 100.0 µM 91% | [6]; at 100.0 µM 97% | [7]; [17] 73% | [7]; at 50.0 µM 78.3% | [8]; at 100.0 µM 78% | [10]; [17] 86% | [10]; at 50.0 µM 78.6% | [10]; at 100.0 µM 90% | [11]; at 100.0 µM 87% | [12]; at 100.0 µM 92% | [13]; at 100.0 µM 89% | [14]; at 50.0 µM 87.8% | [15]; at 33.0 µM 90% | [15]; at 100.0 µM 94%

[N-]=[N+]=NC(c1ccccc1)(c1ccccc1)c1ccccc1
inactive: [1]; at 1.2 µM 8% | [1]; at 3.7 µM 6% | [1]; at 11.0 µM 9% | [1]; at 33.0 µM 29% | [2]; at 1.2 µM 15% | [2]; at 3.7 µM 12% | [2]; at 11.0 µM -6% | [2]; at 33.0 µM 32% | [3]; at 1.2 µM 9% | [3]; at 3.7 µM 15% | [3]; at 11.0 µM 11% | [3]; at 33.0 µM 21% | [3]; at 100.0 µM 28% | [4]; at 1.2 µM 14% | [4]; at 3.7 µM 22% | [4]; at 11.0 µM 6% | [4]; at 33.0 µM 40% | [5]; at 1.2 µM 12% | [5]; at 3.7 µM 11% | [5]; at 11.0 µM 13% | [5]; at 33.0 µM 32% | [6]; at 1.2 µM -9% | [6]; at 3.7 µM 1% | [6]; at 11.0 µM -4% | [6]; at 33.0 µM 24% | [7]; [16] -4% | [8]; at 1.2 µM 29% | [8]; at 3.7 µM 23% | [8]; at 11.0 µM 20% | [8]; at 33.0 µM 26% | [9]; [16] 17% | [10]; at 1.2 µM 3% | [10]; at 3.7 µM -17% | [10]; [16] 12% | [10]; at 11.0 µM -16% | [10]; at 33.0 µM 27% | [11]; at 1.2 µM -14% | [11]; at 3.7 µM -9% | [11]; at 11.0 µM -11% | [11]; at 33.0 µM 16%
active: [1]; at 100.0 µM 94% | [2]; at 100.0 µM 88% | [4]; [16] 100% | [4]; [17] 98% | [4]; at 50.0 µM 85% | [4]; at 100.0 µM 92% | [5]; [16] 99% | [5]; [17] 98% | [5]; at 50.0 µM 80.8% | [5]; at 100.0 µM 95% | [6]; at 100.0 µM 94% | [7]; [17] 84% | [7]; at 50.0 µM 87.7% | [8]; at 100.0 µM 78% | [9]; [17] 89% | [9]; at 50.0 µM 80.5% | [10]; [17] 79% | [10]; at 50.0 µM 87.8% | [10]; at 100.0 µM 86% | [11]; at 100.0 µM 89%
